# Test results published in PubChem BioAssay.
# Active and inactive are the calls of the source. Unless noted, no rule for the calls is given here.
# Legend:
# [1] = A549 cell viability effects, profiling panel, calcein-AM fluorescence, 48 h, basal (AID 1162); conditions: higher = more signal; also: test concentration not given here
# [2] = adipocyte viability effects, profiling panel, cell-based, 3T3-L1 adipocytes, calcein-AM fluorescence, 48 h, basal (AID 1163); conditions: 3T3-L1 adipocytes viability, higher = more signal; also: test concentration not given here
# [3] = HepG2 cell viability effects, profiling panel, calcein-AM fluorescence, 48 h, basal (AID 1164); conditions: higher = more signal; also: test concentration not given here
# [4] = MM1S cell viability effects, profiling panel, calcein-AM fluorescence, 48 h, basal (AID 1165); conditions: higher = more signal;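 also: viability of MM1S multiple myeloma cells under basal unstimulated conditions; test concentration not given here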
# [5] = basal RPMI8226 viability, no added stimulus, profiling panel, cell-based, calcein-AM fluorescence, 48 h, PK04 Diversity Set (AID 1166); conditions: RPMI8226 myeloma viability, higher = more signal;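 also: cells grown under basal conditions without added stimulus; test concentration not given here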
# [6] = basal HepG2 mitochondrial membrane potential changes, profiling panel, cell-based, JC-1 fluorescence, 24 h, 100 nL compound (AID 1167); conditions: higher = more signal; also: test concentration not given here
# [7] = basal 3T3-L1 adipocyte mitochondrial potential changes, profiling panel, cell-based, JC-1 fluorescence, 3T3-L1 adipocytes, 24 h, 100 nL compound (AID 1168); conditions: JC-1 mitochondrial fluorescence, higher = more signal, called active from +8 up or from −8 down; also: test concentration not given here
# [8] = basal RPMI8226 mitochondrial membrane potential changes, profiling panel, cell-based, JC-1 fluorescence, 24 h, 100 nL compound (AID 1169); conditions: RPMI8226 myeloma, JC-1 mitochondrial potential fluorescence, higher = more signal; also: test concentration not given here
# [9] = basal MM1S mitochondrial membrane potential changes, profiling panel, cell-based, JC-1 fluorescence, 24 h, 100 nL compound (AID 1170); conditions: higher = more signal; also: test concentration not given here
# [10] = A549 lung cancer cell viability effects, profiling panel, resazurin fluorescence, 24 h, PK04 Diversity Set (AID 1171); conditions: higher = more signal, called active from +8 up or from −8 down; also: test concentration not given here
# [11] = HepG2 liver cancer cell viability effects, profiling panel, resazurin fluorescence, 24 h, PK04 Diversity Set (AID 1172); conditions: higher = more signal; also: test concentration not given here
# [12] = basal S. cerevisiae growth modulation, no modifier, primary screen, OD600, strain BY4716, 24 h, basal condition (AID 1173); conditions: OD600, 24 h, higher = more signal, called active from +8 up or from −8 down
# [13] = MM1S myeloma cell viability, profiling panel, resazurin fluorescence, basal, 24 h, PK04 Diversity Set (AID 1174); conditions: higher = more signal, called active from +8 up or from −8 down;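 also: MM1S multiple myeloma cell line; test concentration not given here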
# [14] = molecular target: Dihydroorotate dehydrogenase (quinone), mitochondrial (Plasmodium falciparum (isolate 3D7)) (UniProt Q08210); assay: PfDHODH enzyme inhibitors, primary screen, biochemical, C-terminal His tag, absorbance 600 nm (AID 1175); conditions: DCIP absorbance 600 nm, higher = more signal, called active from +8 up or from −8 down;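 also: recombinant parasite enzyme with a five histidine tag at its C terminus; test concentration not given here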
# Sequence of Dihydroorotate dehydrogenase (quinone), mitochondrial (Plasmodium falciparum (isolate 3D7)) (Q08210 whole entry, looked up): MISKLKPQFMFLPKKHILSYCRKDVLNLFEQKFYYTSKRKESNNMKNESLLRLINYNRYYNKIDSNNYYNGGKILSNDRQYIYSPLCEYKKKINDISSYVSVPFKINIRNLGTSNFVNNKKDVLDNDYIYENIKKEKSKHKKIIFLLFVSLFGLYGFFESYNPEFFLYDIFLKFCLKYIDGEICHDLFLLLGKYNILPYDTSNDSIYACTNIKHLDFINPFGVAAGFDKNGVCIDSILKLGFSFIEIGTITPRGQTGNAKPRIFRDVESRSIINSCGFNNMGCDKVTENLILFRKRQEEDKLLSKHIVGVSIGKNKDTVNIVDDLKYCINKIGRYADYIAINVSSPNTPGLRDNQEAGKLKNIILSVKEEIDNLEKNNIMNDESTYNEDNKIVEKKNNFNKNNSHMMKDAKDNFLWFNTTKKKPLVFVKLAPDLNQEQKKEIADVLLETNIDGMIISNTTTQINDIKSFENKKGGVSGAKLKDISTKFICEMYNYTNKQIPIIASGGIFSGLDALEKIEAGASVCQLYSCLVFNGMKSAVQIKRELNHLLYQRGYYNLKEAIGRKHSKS
# [15] = P. aeruginosa biofilm formation inhibitors, primary screen, strain PAO1, LB-PBS medium, absorbance 600 nm (AID 1176); also: test concentration not given here; conditions: P. aeruginosa PAO1 growth/biofilm, A600, 12 h; higher = more signal
# [16] = S. cerevisiae RM11-1a growth modifiers, primary screen, strain RM11-1a, OD600, basal, 24 h (AID 1177); conditions: OD600, 24 h, higher = more signal, called active from +8 up or from −8 down;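 also: cultures grown under basal conditions with no added stressor; test concentration not given here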
# [17] = E. coli acrAB mutant growth effects, primary screen, E. coli filamentation inducers, strain DRC39, OD650, 24 h (AID 1178); conditions: higher = more signal, called active from +8 up or from −8 down;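 also: growth measured as culture turbidity by optical density at 650 nm; test concentration not given here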
# [18] = E. coli acrAB mutant growth effects, primary screen, E. coli filamentation inducers, strain DRC39, OD650, 48 h (AID 1179);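 also: screen aims at cell division blockers that make cells filament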; conditions: E. coli DRC39 delta-acrAB growth, higher = more signal, called active from +8 up or from −8 down
# [19] = RPMI8226 myeloma cell viability, profiling panel, resazurin fluorescence, basal, 24 h, PK04 Diversity Set (AID 1180); conditions: higher = more signal;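 also: RPMI8826 multiple myeloma cell line at 5000 cells per well; test concentration not given here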
# [20] = molecular target: E3 ubiquitin-protein ligase XIAP (Homo sapiens) (UniProt P98170); assay: XIAP binders, primary screen, biophysical, small-molecule microarray, fluorescence 635 nm (AID 1181); conditions: small-molecule microarray binding, higher = more signal;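 also: score merges 667 nm emission and signal to noise over triplicate slides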
# Sequence of E3 ubiquitin-protein ligase XIAP (Homo sapiens) (P98170 whole entry, looked up): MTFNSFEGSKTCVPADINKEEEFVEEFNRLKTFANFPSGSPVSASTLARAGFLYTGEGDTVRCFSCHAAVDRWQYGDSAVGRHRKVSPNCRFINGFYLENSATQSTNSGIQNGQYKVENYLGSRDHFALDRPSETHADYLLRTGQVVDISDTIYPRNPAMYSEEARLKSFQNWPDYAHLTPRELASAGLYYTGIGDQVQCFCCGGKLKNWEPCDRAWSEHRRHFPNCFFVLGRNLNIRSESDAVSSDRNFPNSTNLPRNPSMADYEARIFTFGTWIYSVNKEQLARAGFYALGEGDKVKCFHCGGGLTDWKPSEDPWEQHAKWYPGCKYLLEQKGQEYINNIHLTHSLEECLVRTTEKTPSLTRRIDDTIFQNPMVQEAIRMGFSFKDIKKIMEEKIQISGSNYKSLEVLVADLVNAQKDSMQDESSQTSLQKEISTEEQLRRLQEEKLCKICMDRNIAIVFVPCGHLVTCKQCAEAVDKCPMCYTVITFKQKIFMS
SMILES,z-score [1],z-score [2],z-score [3],z-score [4],z-score [5],z-score [6],z-score [7],z-score [8],z-score [9],z-score [10],z-score [11],z-score [12],z-score [13],composite z-score [14],z-score [15],z-score [16],z-score [17],z-score [18],z-score [19],composite z-score [20]
CC(C)N1C(=O)C[C@@](C(=O)NCC(F)(F)F)(c2ccc([N+](=O)[O-])cc2)[C@H]1c1ccc(CO)cc1,1.41,1.13,-0.0704,-0.464,-1.66,0.868,-0.502 (inactive),-0.564,-1.51,0.201 (inactive),-0.228,-0.957 (inactive),1.26 (inactive),-0.297 (inactive),0.255 (inactive),-1.09 (inactive),0.818 (inactive),0.629 (inactive),0.939,-0.0448
CC(C)C(=C=CC[C@@H](O)c1ccc(OCCO)cc1)C[C@@H](O)c1ccccn1,-0.343,-1.03,0.411,-0.473,-0.3,-0.737,0.00461 (inactive),0.0263,-0.698,-0.287 (inactive),-0.287,-0.492 (inactive),-0.426 (inactive),-11.9 (active),0.85 (inactive),0.406 (inactive),-0.235 (inactive),-0.0608 (inactive),-0.538,0.273
O=C1C[C@@](C(=O)NCC(F)(F)F)(c2ccc([N+](=O)[O-])cc2)[C@@H](c2ccc(CO)cc2I)N1C1CCCCC1,-0.0922,0.665,-0.644,-2.28,-1.65,0.548,-0.226 (inactive),-0.521,-1.02,0.324 (inactive),-0.0199,-0.805 (inactive),0.233 (inactive),-0.277 (inactive),0.609 (inactive),0.195 (inactive),-0.218 (inactive),-0.182 (inactive),-0.589,-0.0172
O=C1c2ccccc2[C@](Cc2ccccc2I)(C(=O)NCCN2CCOCC2)[C@H](c2ccc(CO)cc2)N1C1CCCCC1,0.668,0.195,1.52,-0.196,-1.22,1.36,-1.01 (inactive),-0.385,-0.96,-0.112 (inactive),-0.16,-1.21 (inactive),-0.526 (inactive),-0.119 (inactive),0.531 (inactive),0.358 (inactive),0.29 (inactive),0.205 (inactive),-0.954,0.0623
CC(C)=CCCC(C)=CC(O)C1C=CC2C(=O)N(C)C(=O)C2N1Nc1ccccc1 (stereo not given),-1.81,-1.39,-1.35,-2.56,-4.09,-2.66,1.29 (inactive),-0.934,-1.34,0.597 (inactive),-1.34,-4.94 (inactive),-1.37 (inactive),0.0684 (inactive),1.51 (inactive),0.938 (inactive),-0.261 (inactive),0.0052 (inactive),-2.03,0.123
COc1ccc(CCNC(=O)[C@@]2(Sc3ccc(C)cc3)CC(=O)N(C(C)C)[C@@H]2c2ccc(CO)cc2I)cc1,1.68,0.345,0.0217,-3.07,-2.32,0.529,-0.139 (inactive),-0.686,-0.942,-0.192 (inactive),0.104,-1.77 (inactive),-1.63 (inactive),0.0834 (inactive),0.196 (inactive),-0.894 (inactive),-0.246 (inactive),-0.126 (inactive),-2.47,0.0374
CCCCC(CC)C(O)C1C=CC2C(=O)N(Cc3ccccc3)C(=O)C2N1n1cnnc1 (stereo not given),-0.682,-0.498,-0.391,-0.165,-0.208,-0.522,-1.48 (inactive),0.447,0.533,-0.56 (inactive),-0.661,0.374 (inactive),-0.763 (inactive),-0.495 (inactive),-0.445 (inactive),-0.666 (inactive),-1.03 (inactive),-1.46 (inactive),-1.01,0.0228
CCOC(=O)C[C@H]1[C@H](OC(=O)c2ccc(C(=O)c3ccccc3)cc2)[C@@H](NC(=O)c2ccc3ccccc3c2)c2cc(OCCCO)ccc2N1C(=O)Cc1ccc(OC)cc1,-0.0783,0.539,0.294,0.655,0.39,1.32,-0.808 (inactive),-0.716,-0.51,0.0571 (inactive),-0.0265,-0.291 (inactive),0.238 (inactive),-0.148 (inactive),-0.382 (inactive),0.4 (inactive),-0.276 (inactive),0.471 (inactive),0.287,-0.12
C=CCNC(=O)[C@@H]1[C@H]2C(=O)O[C@H](c3ccccc3)[C@H](c3ccccc3)N2[C@H](c2ccc(O)cc2)[C@@]12C(=O)N(C(=O)OCCOC)c1ccc(C#CCNC(N)=O)cc12,0.978,0.921,0.866,0.768,1.09,-0.194,-0.323 (inactive),0.383,0.751,-0.645 (inactive),-0.0359,0.0215 (inactive),-0.0272 (inactive),-1.74 (inactive),0.318 (inactive),-0.586 (inactive),0.916 (inactive),1.39 (inactive),0.302,-0.17
O=C1N[C@@H](Cc2ccccc2)C(=O)N2[C@@H]1C[C@@H](C(=O)O)[C@H]2c1cccc(OCCO)c1,0.432,-0.732,-0.0202,-2.61,0.358,1.3,-1.49 (inactive),0.448,-1.19,2.99 (inactive),-1.6,0.165 (inactive),-0.0089 (inactive),-2.58 (inactive),0.0499 (inactive),0.346 (inactive),0.395 (inactive),0.993 (inactive),-0.277,-0.102
COc1ccc(C(O)C2C=CC3C(=O)N(Cc4ccccc4)C(=O)C3N2n2cnnc2)cc1OCc1ccccc1 (stereo not given),0.187,0.534,-0.345,0.195,-1.79,-0.323,-1.06 (inactive),0.593,-0.882,0.18 (inactive),-0.299,0.278 (inactive),0.708 (inactive),-0.265 (inactive),1.13 (inactive),-0.271 (inactive),1.31 (inactive),-0.48 (inactive),0.329,0.035
C=CCN1C(=O)[C@@]2(Cc3ccccc31)N=C(c1ccc(OCCCO)cc1)O[C@H]2c1ccccc1,-0.914,-0.107,-1.38,-3.23,-2.16,-0.927,0.133 (inactive),-0.942,-1.29,-1.99 (inactive),-0.0935,-2.94 (inactive),-2.21 (inactive),0.161 (inactive),0.122 (inactive),1.4 (inactive),1.27 (inactive),0.775 (inactive),-2.81,-0.0009
NCCCCCNC(=O)[C@@H]1C[C@@H]2C(=O)N[C@@H](Cc3ccccc3)C(=O)N2[C@@H]1c1ccc(O)cc1,-0.119,0.588,-0.0207,-1.4,-0.0144,0.181,-0.0278 (inactive),0.00631,0.397,-0.0029 (inactive),-1.74,-0.576 (inactive),-0.0591 (inactive),-0.0741 (inactive),1.07 (inactive),-0.56 (inactive),-0.598 (inactive),-0.384 (inactive),0.15,0.013
O=C(c1ccccc1)N1C(=O)[C@]2(COC(c3ccc(OCCCO)cc3)=N2)Cc2ccccc21,-0.525,0.6,-0.92,-1.72,-3.77,-1.23,-0.03 (inactive),-1.26,-1.49,-0.272 (inactive),0.0993,-1.67 (inactive),-1.96 (inactive),0.201 (inactive),0.95 (inactive),0.349 (inactive),0.107 (inactive),-0.26 (inactive),-1.24,0.0479
C=CCC(OC(C)=O)[C@@H]1[C@@H](N(Cc2cccc3ccccc23)C(=O)c2ccc(-c3ccccc3)cc2)c2cc(OCCCO)ccc2N1C(=O)c1ccc2ccccc2c1 (stereo not given in full),-0.525,-0.526,-0.62,0.279,-0.494,1.62,-0.693 (inactive),-0.011,-0.000791,1.09 (inactive),0.256,1.04 (inactive),0.163 (inactive),-0.149 (inactive),0.845 (inactive),0.132 (inactive),0.0986 (inactive),0.295 (inactive),1.23,0.0463
O=C1C[C@@](C(=O)NCCN2CCOCC2)(c2ccc([N+](=O)[O-])cc2)[C@@H](c2ccc(CO)cc2I)N1CC12CC3CC(CC(C3)C1)C2,-4.03,0.546,-5.11,-3.86,-4.39,-2.72,0.981 (inactive),-0.93,-2.17,-4.83 (inactive),-5.11,-12.9 (active),-6.88 (inactive),-0.227 (inactive),0.941 (inactive),-21.4 (active),-0.272 (inactive),-0.305 (inactive),-5.62,-0.0095
OCCCC1=CC(c2cccs2)N(Cc2cc3c(cc2Br)OCO3)CC1 (stereo not given),-0.433,1.03,0.145,-1.44,-1.52,-0.578,-0.359 (inactive),-0.707,-0.145,-0.178 (inactive),-0.429,-2.09 (inactive),-0.643 (inactive),-0.966 (inactive),0.531 (inactive),-0.174 (inactive),-0.341 (inactive),-0.681 (inactive),-0.829,0.019
O=C1O[C@@H](c2ccccc2)[C@@H](c2ccccc2)N2[C@@H](c3ccccc3OCCO)[C@]3(C(=O)Nc4ccccc43)[C@@H](C(=O)Nc3nc4ccccc4s3)[C@H]12,-2.12,1.18,-1.98,-3.17,-4.44,-2.85,3.87 (inactive),-1.3,-1.54,-1.52 (inactive),-0.699,0.583 (inactive),-2.95 (inactive),0.905 (inactive),1.36 (inactive),1.11 (inactive),-0.986 (inactive),-1.25 (inactive),-5.15,0.0975
